Source: PubChem
Hits are enriched below; roughly 7.3% of the tested compounds scored in any of these assays.
NPC1 prom act: qHTS Assay for NPC1 Promoter Activators; Huh7 NPC1 promoter luciferase reporter, 24 h; Potency, µM (doses to about 9.22 µM), for the others: at the top dose activation, actives largely listed as activators; 2.4% of 320,000 active; further: % of control where 0% means no effect; nearly all actives have a fitted effect of over 60% in size
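In 1536-well qHTS, Huh7 cells harboring an NPC1 promoter–luciferase construct received compound for 24 h; activation was quantified by luminescence following luciferase reagent addition.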
p53 reactivation: qHTS assay for re-activators of p53 using a Luc reporter; 0.063% of 320,000 active; H1299 p53-A138V BP100-luciferase reporter, luminescence, 24 h; Potency, µM (highest dose often 92.2 µM), inactives show at the top dose activity change, positive = activation, usual class: activators; further: % of control where 0% means no effect; nearly all actives have a fitted effect of over 45% in size
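H1299 (p53-null), stable ts p53-A138V + BP100-Luc; 1000 cells/well, Opti-MEM/10% FBS; cpd 4 pt, 1:5; 24 h, 37 deg C, 5% CO2; detection reagent 10 min RT; luminescence.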
FLuc counter: qHTS profiling assay for firefly luciferase inhibitor/activator using purifed enzyme and Km concentrations of substrates (counterscreen for miR-21 project); purified FLuc, Km substrates, luminescence inhibition; AID 588342, 2011; 6.9% of 360,000 active; Luciferin 4-monooxygenase (Photinus pyralis), P08659; Potency, µM (doses to about 57.5 µM), for the others: at the top dose activity change, negative = inhibition, actives largely listed as inhibitors;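 further: plate controls were vehicle for no effect and reference inhibitor for full effect; nearly all actives have a fitted effect of over 55% in size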
Target sequence (P08659 whole entry, looked up): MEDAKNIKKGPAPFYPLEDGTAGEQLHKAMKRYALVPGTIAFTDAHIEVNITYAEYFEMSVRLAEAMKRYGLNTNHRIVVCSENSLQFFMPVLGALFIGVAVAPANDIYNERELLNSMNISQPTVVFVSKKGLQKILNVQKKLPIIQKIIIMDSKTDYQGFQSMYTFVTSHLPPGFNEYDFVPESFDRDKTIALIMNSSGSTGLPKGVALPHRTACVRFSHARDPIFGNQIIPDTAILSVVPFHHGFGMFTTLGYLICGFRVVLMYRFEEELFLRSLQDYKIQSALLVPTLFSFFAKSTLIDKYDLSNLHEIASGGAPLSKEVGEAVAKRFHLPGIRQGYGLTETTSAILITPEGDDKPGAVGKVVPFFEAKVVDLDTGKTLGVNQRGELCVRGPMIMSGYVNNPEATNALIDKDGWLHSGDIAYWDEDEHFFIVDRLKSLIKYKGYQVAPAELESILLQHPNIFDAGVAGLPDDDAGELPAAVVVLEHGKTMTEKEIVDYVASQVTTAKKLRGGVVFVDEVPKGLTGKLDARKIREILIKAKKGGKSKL
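Biochemical qHTS of compounds, final roughly 60 µM downward over six points, against 10 nM purified firefly luciferase using Km concentrations of substrates (10 uM D-luciferin, 10 uM ATP) in Tris acetate pH 7.5 buffer; luminescence output.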
SMN2 splice up: qHTS Assay for Enhancers of SMN2 Splice Variant Expression. 2.8% of 210,000 active. AID 1458, 2008. Potency, µM (top dose mostly 46.1 µM), for inactives: at the top dose activity change, positive = activation, most hits filed as activators. HEK293 SMN2-luciferase splicing reporter, luminescence, 30-36 h; further: % of control where 0% means no effect; nearly all actives have a fitted effect of over 55% in size
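HEK293 cells carry an SMN2 minigene-luciferase reporter in which exon 7 inclusion puts luciferase in frame. Cells were seeded at 2000 cells/well, attached for 10-12 hours, then exposed to compounds for 30-36 hours at 37C before ONE-Glo luminescence.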
ELG1 genotoxic: qHTS screen for small molecules that induce genotoxicity in human embryonic kidney (HEK293T) cells expressing luciferase-tagged ELG1; AID 504466, 2011; Potency, µM (series often up to 46 µM), without a hit: at the highest dose activity change, positive = activation, most hits filed as activators; HEK293T ELG1-luciferase reporter, luminescence, 16 h; 1.3% of 330,000 active; further: % of control where 0% means no effect; nearly all actives have a fitted effect of over 60% in size
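HEK293T cells expressing luciferase-tagged ELG1 were treated with compound or DMSO for 16 hr at 37°C. Luciferase activity was then read after 30 min with ONE-Glo at room temperature; rising signal flags genetic stress.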
Rab9 prom act: qHTS Assay for Rab9 Promoter Activators; Huh7 Rab9 promoter-luciferase reporter, luminescence, 24 h; Potency, µM (titrated, usually from 9.22 µM), for inactives: at the highest dose activation, negative = inhibition, usual class: activators; 2.8% of 320,000 active; AID 485297, 2010; further: % of control where 0% means no effect; nearly all actives have a fitted effect of over 60% in size
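Promoter activation is measured as luciferase luminescence in Huh7 cells stably transfected with a Rab9 promoter–luciferase construct, following 24 h compound exposure at 37 °C and 10 min reagent incubation at ambient temperature.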
Starred values were filed as active, the others as inactive; ? = inconclusive; . = no result given; [ ] = dose if it differs, or a comment. The call rests on the fitted dose curve; in most records, active means well fitted curve in the direction sought with a large enough effect; inconclusive means small, poorly fitted or top-dose-only effect, or another doubt; inactive means no such curve, though single readings can be large; an effect the other way counts as inactive or inconclusive. Potency means the concentration at half of the fitted maximal effect.

SMILES	NPC1 prom act	p53 reactivation	FLuc counter	SMN2 splice up	ELG1 genotoxic	Rab9 prom act
Cc1ccc(-c2cc(C(=O)N3CCN(c4ccc(O)cc4)CC3)c3ccccc3n2)cc1	.	21.3%	.	.	-0.3%	.
N#CC(C#N)=Cc1ccc(NC(=O)c2ccc(Br)cc2)cc1	17.2%	?	?	.	?	-13.7%
CCn1cc(C(=O)N2CCN(c3ccccc3OC)CC2)c(=O)c2cc(S(=O)(=O)N3CCC(C)CC3)ccc21	.	.	-13.2%	3.1%	.	.
Cc1ccc(-c2nc3ccccc3[nH]2)cc1NC(=O)c1ccco1	12.2%	8.4%	15.1µM*	.	24.1%	10.6%
O=C(O)C1CC(=O)N(CCc2ccc(F)cc2)C1 (centres undefined)	0.1%	?	0.2%	.	-2.3%	3.5%
Cc1nnc(SCC(=O)Nc2cccc(S(=O)(=O)N3CCCCC3)c2)s1	-7.4%	0.6%	.	.	-0.9%	-3.4%
Cc1cc2[nH]c(=O)c(=O)[nH]c2cc1S(=O)(=O)Nc1cccc(C(F)(F)F)c1	.	.	-15.8%	.	.	.
Clc1cccc(-c2cc3nc4c(c(NCc5ccco5)n3n2)CCCC4)c1	3.55µM*	?	5.36µM*	?	15.9%	2µM*
C=CCSc1nnc(NC(=O)C2=COCCO2)s1	3.98µM*	?	16.9µM*	.	?	2.24µM*
N#CC(=C1CCCC1)c1nc(-c2ccccc2)cs1	3.16µM*	?	1.35µM*	15.8µM*	?	?
Nc1nnc(-c2ccc(F)cc2)s1	-1.7%	-0.2%	?	6.4%	4.1%	4.9%
O=C(O)c1ccccc1C(=O)c1ccc(-c2ccccc2)cc1	13.1%	?	21.3µM*	.	5.3%	0.5%[1.84 µM]
CCn1nc(C)c(CNC(=O)Nc2ccc3c(c2)OCO3)c1C	?	21.5%	23.9µM*	?	?	?
Cc1ccc(OCCN(C)C(=O)c2cc(COc3ccc(F)cc3F)on2)cc1	-2.4%	-3.5%	0.2%	.	5.5%	9.6%
COC(=O)C(=Cc1ccc(OCc2ccc([N+](=O)[O-])cc2)c(OC)c1)C(=O)OC	-0.9%	?	9.53µM*	15.8µM*	?	0.9%
Cc1ccc(NC(=O)C2=C(O)c3sccc3N(C)S2(=O)=O)cc1	6.0%	12.1%	8.49µM*	?	5.0%	19.5%
COc1cccc(-c2nnc3sc(-c4ccco4)nn23)c1	4.47µM*	15.1%	?	19.6%	?	2.82µM*
Cc1cc(N/N=C/c2ccc(O)cc2O)nc(-c2ccccc2O)n1	5.4%	?	2.69µM*	-26.0%	-5.2%	0.4%
CSc1ncc(-c2ccccc2)cn1	2.5%	7.3%	?	-9.3%	3.5%	21.7%
CCOC(=O)c1ccccc1-c1cn2cc(Cl)ccc2n1	-2.4%	2.5%	15.1µM*	6.1%	10.4%	8.5%
CC(C)n1cc(/C=N\NC(=O)c2cc3c(ccc4ccccc43)o2)c2ccccc21	-2.5%	?	?	-22.4%	1.4%	15.7%
CCOCCCNC(=O)C(c1ccc(C)cc1)N(Cc1ccc2c(c1)OCO2)C(=O)c1ccc(NC(C)=O)cc1 (centres undefined)	.	.	-1.6%	11.5%	.	.
C=CCNC(=O)c1cc(-c2ccc(Br)cc2)on1	1.26µM*	?	?	11.2µM*	?	0.794µM*
COc1ccc(C(CNC(=O)c2cccc([N+](=O)[O-])c2)N2CCOCC2)cc1 (centres undefined)	.	.	4.9%	.	.	.
O=C(c1c[nH]c2ccccc2c1=O)N1CCCCCC1	-4.7%	2.4%	6.3%	-1.9%	5.5%	-4.5%
CC1(C)OC(=O)C(=CNc2cccc(O)c2)C(=O)O1	9.1%	4.7%	?	3.8%	3.3%	0.0%
CCOc1ccc2c(c1)c(=O)c(S(=O)(=O)c1ccc(Cl)cc1)cn2Cc1ccccc1C	.	.	0.0%	-6.9%	.	.
